PubChem BioAssay AID1159580 (chemical genetic matrix, 2015)
In all, about 5,500 compounds went through this assay and about 2,000 (36%) were called active. Not shown: some 18% with an inconclusive outcome. No stated cut-off is given here; in the data, active means normalized growth mostly below about 0.91 (no sharp cut-off); inconclusive means no clear call, values can overlap the other calls; inactive means mostly above about 0.92. The list shows a part of the results.

Experiment: chemical genetic growth profiling, strain panel (AID 1159580);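 further: tested at 20 µM; growth read once vehicle control cultures reached saturation at 30 °C; 1 = growth at the plate median or of vehicle wells; lower values mean less growth of the strain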
Settings: S. cerevisiae deletion strains, growth OD

Measured: normalized growth

CC(=O)OC1CCC2(O)CC1(C)CCC1C2CC1(C)C (stereo not given)
inactive: locus YAL021C, strain ccr4, hits give low values 1 | locus YAL026C, strain drs2, hits give low values 1.05 | locus YAL030W, strain snc1, hits give low values 1.02 | locus YBL061C, strain skt5, hits give low values 1.02 | locus YBR009C, strain hhf1, hits give low values 1.03 | locus YBR021W, strain FUR4, hits give low values 1 | locus YBR023C, strain chs3, hits give low values 1.02 | locus YBR171W, strain sec66, hits give low values 1.03 | locus YBR229C, strain ROT2, hits give low values 0.949 | locus YBR231C, strain swc5, hits give low values 1.05 | locus YBR279W, strain paf1, hits give low values 1.01 | locus YCL011C, strain gbp2, hits give low values 1.03 | locus YCL016C, strain dcc1, hits give low values 1.02 | locus YCL029C, strain bik1, hits give low values 0.974 | locus YCL061C, strain MRC1, hits give low values 1.02 | locus YCL069W, strain vba3, hits give low values 1.03 | locus YCR088W, strain abp1, hits give low values 1.02 | locus YDL005C, strain med2, hits give low values 1.02 | locus YDL035C, strain GPR1, hits give low values 0.958 | locus YDL040C, strain nat1, hits give low values 1.02 | locus YDL074C, strain BRE1, hits give low values 0.989 | locus YDL101C, strain DUN1, hits give low values 0.992 | locus YDL185W, strain tfp1, hits give low values 0.968 | locus YDL192W, strain arf1, hits give low values 0.981 | locus YDR001C, strain nth1, hits give low values 1.02 | locus YDR069C, strain doa4, hits give low values 1.03 | locus YDR101C, strain arx1, hits give low values 0.973 | locus YDR137W, strain rgp1, hits give low values 0.988 | locus YDR159W, strain sac3, hits give low values 1.06 | locus YDR162C, strain NBP2, hits give low values 0.938 | locus YDR195W, strain ref2 1.01 | locus YDR297W, strain sur2, hits give low values 1.01 | locus YDR318W, strain mcm21, hits give low values 0.977 | locus YDR334W, strain swr1, hits give low values 1.03 | locus YDR335W, strain msn5, hits give low values 1.04 | locus YDR388W, hits give low values 0.965 | locus YDR392W, strain spt3, hits give low values 0.955 | locus YDR502C, strain sam2, hits give low values 1.02 | locus YEL003W, strain gim4, hits give low values 1.04 | locus YEL037C, strain rad23, hits give low values 1.02 | locus YEL061C, strain CIN8 (second series), hits give low values 1.03 | locus YER015W, strain faa2, hits give low values 1.02 | locus YER016W, strain bim1, hits give low values 1.03 | locus YER110C, hits give low values 0.973 | locus YER111C, strain swi4, hits give low values 1.02 | locus YER155C, strain BEM2 (second series), hits give low values 1.05 | locus YER155C, strain BEM2, hits give low values 0.982 | locus YER167W, strain BCK2, hits give low values 0.975 | locus YFR010W, strain ubp6, hits give low values 1.04 | locus YGL078C, strain dbp3, hits give low values 1.02 | locus YGL086W, strain mad1, hits give low values 0.996 | locus YGL167C, strain pmr1, hits give low values 1.02 | locus YGL173C, strain kem1, hits give low values 1.04 | locus YGL227W, strain vid30, hits give low values 1.03 | locus YGL240W, strain doc1, hits give low values 1.03 | locus YGL248W, strain PDE1, hits give low values 1.01 | locus YGL253W, strain hxk2, hits give low values 1.07 | locus YGR135W, strain pre9, hits give low values 1.07 | locus YGR229C, strain SMI1, hits give low values 0.914 | locus YGR252W, strain gcn5, hits give low values 1.05 | locus YHR013C, strain ard1, hits give low values 1.03 | locus YHR027C, strain rpn1, hits give low values 1.02 | locus YHR079C, strain IRE1 (second series), hits give low values 0.982 | locus YHR094C, strain hxt1, hits give low values 0.976 | locus YHR129C, strain ARP1, hits give low values 0.988 | locus YHR142W, strain chs7, hits give low values 1.03 | locus YHR200W, strain rpn10, hits give low values 0.999 | locus YIL066C, strain RNR3, hits give low values 0.961 | locus YIL073C, strain SPO22, hits give low values 1.03 | locus YIL125W, strain kgd1, hits give low values 0.986 | locus YIR030C, strain dcg1, hits give low values 0.972 | locus YJL092W, strain hpr5, hits give low values 1.03 | locus YJL095W, strain BCK1 (second series), hits give low values 1.04 | locus YJL095W, strain BCK1, hits give low values 1.02 | locus YJL115W, strain asf1, hits give low values 1.01 | locus YJL129C, strain trk1, hits give low values 1.01 | locus YJL134W, strain LCB3, hits give low values 0.974 | locus YJL154C, strain vps35, hits give low values 1.03 | locus YJL164C, strain tpk1, hits give low values 1 | locus YJL166W, strain qcr8, hits give low values 1.03 | locus YJL168C, strain set2, hits give low values 0.991 | locus YJL187C, strain SWE1 (second series), hits give low values 1.01 | locus YJL187C, strain SWE1, hits give low values 1.03 | locus YKL009W, strain mrt4, hits give low values 0.976 | locus YKL068W, hits give low values 0.984 | locus YKL085W, strain MDH1 (second series), hits give low values 0.979 | locus YKL085W, strain MDH1, hits give low values 0.979 | locus YKL160W, strain elf1, hits give low values 1.01 | locus YKL190W, strain CNB1, hits give low values 0.981 | locus YKR001C, strain vps1, hits give low values 0.977 | locus YKR026C, strain gcn3, hits give low values 1.03 | locus YKR091W, strain srl3, hits give low values 1.02 | locus YLL001W, strain dnm1, hits give low values 1 | locus YLL026W, hits give low values 1.01 | locus YLL041C, strain sdh2, hits give low values 1.02 | locus YLR027C, strain aat2, hits give low values 1.05 | locus YLR039C, strain RIC1, hits give low values 0.945 | locus YLR058C, strain SHM2, hits give low values 0.978 | locus YLR102C, strain apc9, hits give low values 0.996 | locus YLR221C, strain rsa3, hits give low values 1.05 | locus YLR258W, strain gsy2, hits give low values 1.04 | locus YLR262C, strain YPT6 (second series), hits give low values 1.03 | locus YLR268W, strain sec22, hits give low values 0.943 | locus YLR320W, strain mms22, hits give low values 1.05 | locus YLR330W, strain CHS5, hits give low values 0.987 | locus YLR342W, strain FKS1 (second series), hits give low values 0.97 | locus YLR342W, strain FKS1, hits give low values 1.02 | locus YLR357W, strain rsc2, hits give low values 1.03 | locus YLR370C, strain arc18, hits give low values 1.02 | locus YLR371W, strain rom2, hits give low values 1.02 | locus YLR384C, strain iki3, hits give low values 1.01 | locus YLR418C, strain cdc73, hits give low values 1.04 | locus YML016C, strain PPZ1, hits give low values 0.974 | locus YML032C, strain rad52, hits give low values 0.985 | locus YML120C, strain ndi1, hits give low values 0.999 | locus YML124C, strain tub3, hits give low values 0.982 | locus YMR058W, strain fet3, hits give low values 1.04 | locus YMR078C, strain ctf18, hits give low values 0.997 | locus YMR125W, strain sto1, hits give low values 0.998 | locus YMR129W, hits give low values 1.02 | locus YMR205C, strain PFK2, hits give low values 1.04 | locus YMR223W, strain ubp8, hits give low values 1.02 | locus YMR231W, strain pep5, hits give low values 1.02 | locus YMR263W, strain SAP30, hits give low values 0.984 | locus YMR307W, strain GAS1, hits give low values 0.926 | locus YNL067W, strain RPL9B, hits give low values 1.01 | locus YNL071W, strain lat1, hits give low values 1.03 | locus YNL209W, strain ssb2, hits give low values 1.01 | locus YNL233W, strain BNI4, hits give low values 1.05 | locus YNL248C, strain rpa49, hits give low values 1.03 | locus YNL250W, strain rad50, hits give low values 0.956 | locus YNL271C, strain bni1, hits give low values 0.991 | locus YNL298W, strain CLA4, hits give low values 0.967 | locus YNL307C, strain MCK1, hits give low values 1.01 | locus YNL322C, strain KRE1 (second series), hits give low values 1.01 | locus YNR049C, strain mso1, hits give low values 1.05 | locus YNR052C, strain pop2, hits give low values 1.04 | locus YOL006C, strain TOP1, hits give low values 0.973 | locus YOL012C, strain htz1 0.722 | locus YOL147C, strain pex11, hits give low values 0.985 | locus YOR001W, strain rrp6, hits give low values 1.06 | locus YOR061W, strain CKA2, hits give low values 0.957 | locus YOR069W, strain VPS5, hits give low values 0.983 | locus YOR070C, strain gyp1, hits give low values 1.03 | locus YOR080W, strain dia2, hits give low values 1.02 | locus YOR083W, strain WHI5, hits give low values 1.06 | locus YOR106W, strain vam3, hits give low values 1.02 | locus YOR136W, strain idh2, hits give low values 0.992 | locus YOR144C, strain elg1, hits give low values 0.988 | locus YOR184W, strain ser1, hits give low values 0.909 | locus YOR265W, strain rbl2, hits give low values 1.02 | locus YOR270C, strain vph1, hits give low values 1.13 | locus YOR290C, strain snf2, hits give low values 1.03 | locus YOR316C, strain cot1, hits give low values 0.992 | locus YPL051W, strain arl3, hits give low values 1.01 | locus YPL055C, strain LGE1, hits give low values 0.932 | locus YPL078C, strain atp4, hits give low values 1 | locus YPL106C, strain sse1, hits give low values 0.991 | locus YPL240C, strain hsp82, hits give low values 1.02 | locus YPL241C, strain CIN2, hits give low values 0.997 | locus YPR119W, strain clb2, hits give low values 0.989 | locus YPR141C, strain kar3, hits give low values 0.977 | locus YPR163C, strain tif3, hits give low values 0.989 | locus YPR167C, strain met16, hits give low values 0.993 | strain wtn01, hits give low values 0.958
